# Several values for one entry are separate records, joined by “and”; a condition that tells them apart may be missing. Equal entries are not always repeated. Records with an inconclusive call do not appear. Where a structure was tested more than once in an assay, its records may differ in their call. A number with no mark means an inactive call. Activity calls are given as the source filed them. Calls follow the shape of the dose curve; as a rule, active = well fitted inhibition curve with a large enough effect; inconclusive = small, poorly fitted or top-dose-only effect; inactive = no such curve, though single readings can be large or run the other way.
# Assay: qHTS Assay for Lipid Storage Modulators: COS7 Assay against Probe and Analogs
# Conditions: COS7 lipid droplet area, BODIPY imaging, 18 h; cells loaded with 400 µM oleic acid
# From the text: Storing lipids as a reservoir for energy or the anabolism of elementary metabolites is a common feature of probably all cells and is conserved from bacteria to humans. The universal cellular lipid storage organelle is the so-called lipid storage droplet (LD). Although ubiquitous, LDs share a simple structure composed of a hydrophobic core that harbors the storage lipids, which is shielded by a droplet-specific phospholipid monolayer to which proteins are attached. The current model of LD biogenesis involves an incorporation of the lipid core into the membrane leaflets of the endoplasmic reticulum (ER) followed by a subsequent budding-like maturation of a LD, which ultimately pinches off. Once released, LD volume can increase by localized lipogenesis or fusion of existing droplets. Storage lipids are re-mobilized enzymatically by lipase activity. Lipase regulation in the adipocyte is heavily studied and involves multiple components including catecholamine signaling, the LD-associated proteins Perilipin and comparative gene identification-58 (CGI-58) and at least two lipases named hormone sensitive lipase (HSL) and adipocyte triglyceride lipase (ATGL). LD regulation outside of the adipocyte is poorly understood and only few components are known. However, there is an urgent need to learn more about ectopic fat depots as mislocalized storage of lipids, for example in the liver or muscle, is an eminent health problem associated with insulin resistance or the metabolic syndrome. We developed a laser-scanning cytometer assay to enable 1,536-well screening and combined the results of the small molecules screen with an RNAi database based on lipid storage. In this assay we tested analogs of the probe against a mammalian cell line (COS7), to see if these small molecules could disrupt lipid storage. NIH Molecular Libraries Probe Production Centers Network [MLPCN] NIH Chemical Genomics Center [NCGC] MLPCN Grant: MH085686 Assay Submitter (PI): Mathias Beller, Max-Planck-Institut fur Biophysikalische Chemie
# COS7 cells were obtained from ATCC (CRL-1651), 5500 cells/well were dispensed into Corning 96 well imaging plate (catalog # 3340), and cultured in 100 uL of 1:1 DMEM medium (PAA) contain 10% fetal bovine serum (FBS) for 24 hours at 37 degrees C, 95% humidity, and 5% CO2. The medium was exchanged for compound treatment. Compound treatment occurred in 150 microL serum reduced medium (5% FBS) and 0.2% DMSO in presence of 400 microM oleic acid for 17-18 h. Cells were then fixed (3.7 % formaldehyde in PBS, 5 min), permeabilized (0.1% Triton X100, 5 min) and washed three times with PBS. Lipid droplets (1:2000 BODIPY 493/503) and nuclei (1:1000 Hoechst 33342) were stained for 1h. Imaging was performed in a Zeiss Axiovert automatic microscope. Number of lipid droplet accumulated in […] cells were analyzed using visual examination of the microscopic images and additional quantification by image segmentation using Cell Profiler.
Structure (SMILES),max response,Potency
CCOc1cc(F)c(CCNC(=O)c2cc3sccc3n2Cc2ccccc2)cc1OCC,-106%,–
O=C(NC1CCCc2c1cnn2-c1ccc(F)cc1F)c1cccs1 (stereo not given),-60.6%,–
CCOc1ccc(CCNC(C)=O)cc1OCC,-6.62%,–
O=C(NC1CCCc2c1cnn2-c1ccc(F)cc1F)c1ccccn1 (stereo not given),16%,16.6 µM (active) and 14.8 µM (active)
CCOc1ccc(CCNC(=O)c2cc3sccc3n2CCN2CCOCC2)cc1OCC,–,2.96 µM (active)
CCOc1ccc(CCNC(=O)c2ccc(C3(C(F)(F)F)N=N3)cc2)cc1OCC,–,7.43 µM (active)
CCn1c(C(=O)NCCc2ccc(OC)cc2)cc2sccc21,14.9%,–
CCOC(=O)C1CCN(C(=O)C(C)(C)NC(=O)Nc2ccc(Cl)cc2Cl)CC1,–,6.62 µM (active)
CCOc1ccc(CCNC(=O)C2COc3ccccc3O2)cc1OCC (stereo not given),–,18.7 µM (active)
Cc1cc(SCc2sc(-c3ccc(C(F)(F)F)cc3)nc2C)ccc1OCC(=O)O,14.2%,–
O=C(NCCc1ccc2c(c1)OCO2)c1cc2sccc2[nH]1,5.04%,–
CC(C)(C)OC(=O)NCCOCCOCCOc1cccc(-n2ncc3c2CCCC3NC(=O)c2ccccn2)c1 (stereo not given),–,14.8 µM (active)
CCOC(=O)C1CCN(C(=O)C(C)(C)NC(=O)Nc2ccc(Oc3ccccc3)cc2)CC1,–,6.62 µM (active)
O=C(NC1CCCc2c1cnn2-c1ccc(F)cc1F)c1ccn[nH]1 (stereo not given),-5.9%,–
CC(C)(C)OC(=O)NCCOCCOCCOCCn1ncc2c1CCCC2NC(=O)c1ccccn1 (stereo not given),0.489%,–
CCNC(=O)C1CCN(C(=O)C(C)(C)NC(=O)Nc2ccccc2Cl)CC1,-3.83%,–
CCOC(=O)C1CCN(C(=O)C(C)(C)NC(=O)Nc2cccc(OC)c2)CC1,–,16.6 µM (active)
CCOC(=O)C1CCN(C(=O)C(C)(C)NC(=O)Nc2ccc(C#N)cc2)CC1,-15.2%,–
CCOc1ccc(CCNC(=O)c2cc3sccc3[nH]2)cc1OCC,-4.32%,–
O=C(NC1CCCc2c1cnn2-c1ccc(O)cc1)c1ccccn1 (stereo not given),–,10.5 µM (active)

Structure (SMILES),max response,Potency
CCOc1ccc(CCNC(=O)c2cc3ccccc3n2C)cc1OCC,–,16.6 µM (active)
O=C(Cc1ccccc1)NC1CCCc2c1cnn2-c1ccc(F)cc1F (stereo not given),1.55%,–
CC(C)(C)OC(=O)NC1CCCc2c1cnn2-c1ccc(F)cc1F (stereo not given),3.11%,–
O=C(NC1CCCc2c1cnn2-c1ccc(F)cc1F)C1CCCCN1 (stereo not given),-10.9%,–
CCOc1ccc(CCNC(=O)c2cc3sccc3n2Cc2ccccc2)c(F)c1OCC,–,16.6 µM (active)
CCOc1ccc(CCNC(=O)c2cc3sccc3n2Cc2ccncc2)cc1OCC,–,2.96 µM (active)
CN(C)Cc1ccc(-c2nc3cccc4c3n2CCNC4=O)cc1,3.13%,–
CCOC(=O)C1CCN(C(=O)C(C)(C)NC(=O)Nc2ccc(-c3ccccc3)cc2)CC1,–,10.5 µM (active)
CCOC(=O)C1CCN(C(=O)C(C)(C)NC(=O)Nc2ccc(N)cc2)CC1,-5.67%,–
CCOc1ccc(CCNC(=O)c2cc3sccc3n2Cc2ccc(-n3cncn3)cc2)cc1OCC,–,5.9 µM (active)
Cc1cc2c(cc1C1(c3ccc(C(=O)O)cc3)CC1)C(C)(C)CCC2(C)C,-1.19%,–
CCOc1ccc(CCNC(=O)CN(C)C)cc1OCC,-3.2%,–
CC(C)Oc1ccc(CCNC(=O)c2cc3sccc3n2Cc2ccccc2)cc1OC(C)C,–,1.66 µM (active)
O=C(NC1CCCc2c1cnn2-c1ccc(F)cc1F)c1ccncc1 (stereo not given),1.34%,–
CCOC(=O)C1CCN(C(=O)CNC(=O)Nc2ccccc2Cl)CC1,11.1%,–
O=C(O)CCc1ccc(NCc2cccc(Oc3ccccc3)c2)cc1,-0.35%,–
Cc1ccc(NC(=O)c2ccc(CN3CCN(C)CC3)cc2)cc1Nc1nc(-c2cccnc2)cs1,-0.902%,–
CCOC(=O)C1CCN(C(=O)C(C)(C)NC(=O)Nc2cccc(-c3csc(C)n3)c2)CC1,3.3%,–
CCOC(=O)C1CCN(C(=O)C2(NC(=O)Nc3ccc(F)cc3F)CCCCC2)CC1,–,16.6 µM (active)
